Measurements as given in ChEMBL document CHEMBL4513216, “Probing the Open Global Health Chemical Diversity Library for Multistage-Active Starting Points for Next-Generation Antimalarials” (ACS Infect Dis, 2020).
Among all 65,000 compounds or so, about 2,100 (3.2%) showed an effect of 50% or more. The median lay at about -52%. Only a selection was taken, and strong results are over-represented in it overall.

Each compound was assayed on Plasmodium falciparum (assay: Screen against P. falciparum Asexual Blood Stage (ABS), at 5uM). Settings: tested at 5 uM.
Assay type: functional, Dd2

Compound	INHIBITION
CCn1nc(C)c(CNC(=O)c2nnc3ccc(Cl)cc3n2)c1C	-2.95%
O=C(NCc1cc(=O)n2c(n1)CN(CC1CC1)CCC2)c1ccsc1	-69.7%
OC(CNCCn1cccn1)c1cccc(Br)c1 (stereo not drawn)	64.3%
Cc1ccc(NC2CCN(C(=O)c3cccc4[nH]ncc34)CC2)nn1	-12.4%
CN(Cc1cncnc1)[C@@H]1CN(Cc2ccco2)C[C@@H]2CCCO[C@@H]21	-7.65%
CCc1nc(NCCc2c(C)nn(CC)c2C)c2cnn(C)c2n1	-95.2%
Cc1nc(SC2CCN(c3sccc3C#N)C2=O)oc1C (stereo not drawn)	-137%
Cc1noc(C(C)C)c1C(=O)NCCCN1CCCC1	-39.2%
Cc1ccc(C(=O)N2CCCC(c3cc(C(F)(F)F)[nH]n3)C2)o1 (stereo not drawn)	-50.8%
O=C(c1ccoc1)N1CCO[C@]2(CCC[C@@H]2COCc2cccnc2)C1	-54.6%
O=c1cc(C2CCNCC2)nc(Cc2cccc(Cl)c2)[nH]1	-25.9%
CN(Cc1cccnc1)c1nc(-c2ccccn2)nc2c1CCNCC2	55.3%
COCCN(C)C(=O)Nc1ccc2c(ccn2CCOC)c1	-178%
Fc1ccc(CN2CCCN(Cc3cscn3)CC2)cc1	43.6%
CNC(=O)CN1CCCC12CCN(C(=O)c1ccc(F)cc1)CC2	-39%
COc1cccc(C=CCCN2CCCN(C(C)=O)CC2)c1	-13%
c1cnnc(N2CCCC2CNCc2cccs2)c1 (stereo not drawn)	55.7%
O=C(NCCn1cccc1)C(c1ccccc1)N1CCCC1 (stereo not drawn)	54.4%
CS(=O)(=O)NCCCN1CCCC1c1ccsc1 (stereo not drawn)	-73.1%
CC(C)N(C)CC(=O)NCc1ccccc1N1CCN(C)CC1	43.8%
Cc1cnn(CCNCc2ccccc2OCc2ccccn2)c1	67%
CC1c2ncc(CN3CCN(C)CC3)n2CCN1Cc1ccccn1 (stereo not drawn)	-124%
FC(F)(F)CCc1ccnc(NC2CCC(n3cnnc3)CC2)n1 (stereo not drawn)	-54.2%
O=C(CCC1CCCN(C(=O)CCc2ccc(F)c(F)c2)C1)NC1CC1 (stereo not drawn)	-157%
CN(C(=O)Cc1ccccc1F)C1CCN(c2ccccn2)CC1	-73.8%
CN(C)c1nc(N)nc(CN2CCC(c3nc4ccccc4o3)CC2)n1	7.31%
CCc1ccc(CN(Cc2ccco2)C(C)C(C)C)nc1 (stereo not drawn)	-199%

Compound	INHIBITION
COc1cccc(CN(C)C(=O)c2ccc(NC(C)=O)s2)c1OC	-83.5%
Cc1nc(-c2cc(F)c3c(c2)CC(CN)O3)c[nH]1 (stereo not drawn)	53.7%
O=C1COC2(CCN(CC3CC3)CC2)CN1c1ccsc1	-43%
Cc1c(C)n(Cc2ccccn2)c2nc3c(c(N)c12)CCCC3	46.7%
CCn1ccnc1CNCC(c1ccc(C)s1)N1CCOCC1 (stereo not drawn)	54.1%
COCCC(=O)N1C[C@H]2CN(Cc3cccnc3)C(=O)[C@H]2C1	-55.2%
N#Cc1ccc(N2CCCC3(CCN(c4cncnc4)C3=O)C2)nc1 (stereo not drawn)	-38.5%
CC(=O)N1C[C@H](NS(=O)(=O)Cc2cccc(Cl)c2)[C@@H](C(C)C)C1	-62.4%
Cn1cc(CN2CCCC23CCN(S(C)(=O)=O)CC3)cn1	-54.3%
Cc1cnn(CC2CCCN2C(=O)Cc2cccs2)c1 (stereo not drawn)	-35.5%
Cc1ccc(S(=O)(=O)N2CCc3nc(C4CCNCC4)ncc3C2)cc1	-51.4%
c1ccc2c(c1)CN(c1ncnc3c1CCNC3)CCO2	65.9%
CCc1ccccc1Nc1noc2c1CN(C(=O)C1CCCO1)CC2 (stereo not drawn)	68.6%
Cc1nnc(NCc2ccccc2F)c(C#N)c1C	64.4%
Cc1ccc(C(CNCc2cccn2C)N2CCOCC2)s1 (stereo not drawn)	-38.5%
CN1CCN(S(=O)(=O)c2cccc(F)c2)c2cnccc21	13.2%
Cc1nc(NCCCn2cccn2)c2c(n1)c(C)nn2C	-54.6%
Cc1ccc(CCC(=O)N2CCC(Nc3cccnn3)CC2)cc1	-69.1%
Cn1ncc2c(NCCn3cccc3)nc(C3CCCC3)nc21	9.86%
Cc1nn(C)c(N(C)C)c1CNCc1ccc2c(c1)OCO2	35.3%
Cc1ccccc1C(C(=O)NCCSC(F)(F)F)N(C)C (stereo not drawn)	46.1%
COc1ccc(CCN2CCCC(CN(C)Cc3ccc(C)o3)C2)cc1 (stereo not drawn)	-45.9%
Cc1cnc(N2C[C@H]3CCCC(N(C)Cc4ccccn4)[C@H]3C2)nc1 (stereo partly drawn)	-4.92%
COC(=O)c1cc(OCC2CCC2)cc(C(=O)N[C@@H](C)CO)c1	-90%
CC(C)n1c2ccccc2c2c1cc(C(=O)NCCO)n2C(=O)N(C)C	-69.4%
CCn1cnnc1CNC(=O)c1cc(Cl)ccc1F	-20.1%
